# High-throughput results: PubChem, National Center for Advancing Translational Sciences (NCATS)
# HT1080-NT tox: kills 2HG-producing HT-1080-NT fibrosarcoma cells | Potency, µM (top dose mostly 46.1 µM), for the others: at the top dose activity, negative = less viability, most hits filed as cytotoxic | AID 686970 | HT-1080-NT fibrosarcoma viability, CellTiter-Glo ATP luminescence, 48 h | 360,000 compounds, 1.6% hits;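 note: NT is the 2HG producing partner of a matched IDH1 knockdown line; potency is the fitted concentration of half-maximal effect; 0% = DMSO-treated cells and -100% = media-only wells without cells; nearly all actives have a fitted effect of over 55% in size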
#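 Fibrosarcoma NT cells, 750 per well in 5% FBS RPMI, were exposed to compound for 48 hours. Viability: CellTiter-Glo luminescence.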
# TDP1 cell CPT: DT40-hTDP1 cell growth loss with CPT; chicken DT40 Tdp1-/-;hTDP1 cells + 20 nM CPT, ATP luminescence, 48 h; Potency, µM (titrated, usually from 46.2 µM), without a hit: at the highest dose activity change, negative = growth inhibition, most hits filed as inhibitors; 420,000 compounds, 12% hits; AID 686979; note: potency is the fitted concentration of half-maximal effect; nearly all actives have a fitted effect of over 55% in size
#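 Chicken DT40 Tdp1-/- cells complemented with human TDP1, 400 cells/well, exposed to compounds plus 20 nM camptothecin for at least 48 h at 37 C; viability read as ATP content by CellTiter-Glo luminescence.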
# DT40 TDP1 no CPT: qHTS for Inhibitors of human tyrosyl-DNA phosphodiesterase 1 (TDP1): qHTS in cells in absence of CPT; Potency, µM (top dose mostly 46.2 µM), for the others: at the highest dose activity change, negative = growth inhibition, actives largely listed as inhibitors; AID 686978, 2013; DT40 Tdp1-/- hTDP1 cells, no CPT, ATP luminescence, 48 h; 420,000 compounds, 15% hits; note: potency is the fitted concentration of half-maximal effect; nearly all actives have a fitted effect of over 55% in size
#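 Stably hTDP1-transfected Tdp1-null chicken DT40 cells were treated with library compounds minus camptothecin and grown for at least 48 hr at 37 °C, after which cellular ATP was quantified by luminescence.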
# ELG1 repair inh: blocks ELG1-dependent DNA repair in HEK293T cells | HEK293T ELG1-luciferase reporter, luminescence, 16 h; DNA damage induced by 5-fluorouridine | Potency, µM (top dose mostly 46.1 µM), for the others: at the highest dose activity change, negative = inhibition, usual class: inhibitors | 330,000 compounds, 2.3% hits | AID 504467; note: potency is the fitted concentration of half-maximal effect; nearly all actives have a fitted effect of over 55% in size
#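 Overnight (16 hr) co-exposure of 2,000 cells/well to 5-fluorouridine and compound at 37 °C preceded detection. Luciferase was quantified via ONE-Glo luminescence; loss of signal denotes inhibition.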
# IL-1B inflam inh: inhibitors of inflammasome signaling (IL-1 beta secretion) | activity change, % at 57.5 µM | 360,000 compounds, 4.7% hits | THP-1 LPS/ATP IL-1B secretion, AlphaLISA, 16 h; hits give low values; in the data active = activity change below about -50%; inconclusive = mostly about -30% to -49%
#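 THP-1 cells pretreated 1 hr with compounds (up to 57.5 uM final), then stimulated with LPS (250 ng/mL final) plus ATP (1.25 mM final); secreted IL-1B measured by AlphaLISA after 16 hr, decreased signal indicating inhibition.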
# HT1080 IDH1KD tx: toxicity to HT-1080 IDH1 knockdown cells (counter line) | HT-1080 IDH1 knockdown viability, ATP luminescence, 48 h | Potency, µM (doses to about 46.1 µM), for the others: top-dose activity, negative = toxicity, usual class: cytotoxic | 360,000 compounds, 2% hits | AID 686971;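 note: potency is the fitted concentration of half-maximal effect; 0% = DMSO wells and -100% = cell-free medium wells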
#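 IDH1KD HT-1080 cells, 750/well, RPMI + 5% FBS; compound pinned after 2 h settling; 48 h, 37 °C; CellTiter-Glo luminescence; % activity normalised to DMSO and no-cell wells; curves fitted, classed by r2 and efficacy.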
# The depositor's hits bear a star; ? = inconclusive; / = not tested or not shown; [ ] = remark or other dose. A selection: hits, their analogues and other compounds. The true share with any hit is near 19%. Unless noted, calls come from the whole dose curve; as a rule, active = well fitted curve in the direction sought with a large enough effect; inconclusive = small, poorly fitted or top-dose-only effect, or another doubt; inactive = no such curve, though single readings can be large; an effect the other way counts as inactive or inconclusive. Unless noted, % is set by controls: 0 for no effect and ±100 for the full control effect.
SMILES,HT1080-NT tox,TDP1 cell CPT,DT40 TDP1 no CPT,ELG1 repair inh,IL-1B inflam inh,HT1080 IDH1KD tx
CC(=O)Nc1nnc(-c2c(-c3c(Cl)cccc3Cl)noc2C)o1,2%,19%,-9%,5%,23,0%
O=C(O)CCN1c2ccccc2Sc2ccccc21,0%,-2%,-15%,12%,4,2%
COc1ccc(/C=C/C(=O)Oc2ccc(/C=N/NC(=O)COc3c(C)cccc3C)cc2)cc1,/,/,/,10%,/,/
O=C(Nc1nnc(-c2ccco2)o1)c1cccc(N2C(=O)CCC2=O)c1,10%,12%,6%,?,24,9%
CN1CCN(C(=O)c2ccc(-c3ccc(F)c(F)c3)c3ccoc23)CC1,-25%,16µM*,16µM*,/,6,-26%
O=C(NCCc1csc2nc(-c3ccc(F)cc3)nn12)c1ccco1,/,?,16µM*,/,/,/
O=[N+]([O-])c1ccc(S(=O)(=O)N2CCN(c3ccc(N4CCOCC4)nn3)CC2)cc1,3%,-8%,-22%,16%,-11,-6%
CCCCN(CC)CCNC(=O)c1cc2c(-c3ccccc3F)nn(C)c2s1,?,16µM*,?,-30%,/,?
COc1cccc(C2c3[nH]c4ccccc4c3C[C@H]3C(=O)N(C4CCN(Cc5ccccc5)CC4)CC(=O)N23)c1 (some centres undefined),?,23µM*,?,?,-58*,?
CCc1ccc(C2CC(=O)N(c3cccc(C(F)(F)F)c3)C3=C2C(=O)OC3)cc1 (centres undefined),/,8%,-6%,/,/,/
CCCn1c(NCc2ccco2)nc2c1c(=O)n(C)c(=O)n2C,-1%,?,13µM*,?,-9,1%[9.24 µM]
Cc1nc([N+](=O)[O-])cn1CC(=O)c1ccc(Br)cc1,11%,-12%,-26%,13%,14,9%
Cc1nnc(SCC(=O)NC2CCCC(C)C2C)n1N (centres undefined),-4%,-1%,2%,10%,14,3%
Cc1ccc2[nH]c3c(c2c1)CN(C(=O)CC1(c2ccccc2)CC(=O)N(Cc2cccnc2)C1=O)CC3 (centres undefined),/,?,16µM*,/,/,/
CCCCc1nnc(NC(=O)CN2C(=O)NC3(CCCCC3)C2=O)s1,-3%,-8%,1%,-9%,0,-8%
CCOC(=O)/C=C/C(=O)Nc1ccccc1C(=O)NC1CCCCC1,-8%,?,?,1%,-51*,?
CCn1cc(C(=O)N2CCN(c3cccc(C(F)(F)F)c3)CC2)c2cc(OC)c(OC)cc2c1=O,/,18µM*,23µM*,/,/,/
COc1ccc(NC(=O)Nc2ccc3c(c2)CC(=O)N([C@H](C)CO)C[C@H](C)[C@H](CN(C)Cc2ccc(C(=O)O)cc2)O3)cc1,17%,-13%,0%,4%,-3,8%
Clc1ccc2nc(-c3ccccc3)[nH]c2c1,/,30µM*,27µM*,/,/,/
Cc1ccc(CN2CCN(/N=C/c3ccc(O)c(O)c3)CC2)cc1,-18%,7.3µM*,4.1µM*,-5%,6,-15%
C/C(=N/NC(=O)c1ccc(Br)o1)c1cccc(NC(=O)c2ccc(F)cc2)c1,-22%,?,?,?,?,-18%
Cc1ccc(Oc2nc3ccccn3c(=O)c2/C=C(\C#N)C(=O)Nc2c(C)n(C)n(-c3ccccc3)c2=O)cc1,0%,-23%,?,18%,-61*,0%
COc1cccc(C(=O)c2cn(CC(=O)NCCc3ccccc3)c3nc(C)ccc3c2=O)c1,/,-21%,?,/,/,/
COc1ccc(-n2nc3c(N4CCCC(C(=O)NCc5ccccc5C)C4)nnc(C)c3c2C)cc1 (centres undefined),/,2.9µM*,5.2µM*,/,/,/
COc1ccc(N2C(=O)CC(N3CCN(S(=O)(=O)c4c(C)cc(C)cc4C)CC3)C2=O)cc1 (centres undefined),7%,-2%,4%,-5%,6,5%
SMILES,HT1080-NT tox,TDP1 cell CPT,DT40 TDP1 no CPT,ELG1 repair inh,IL-1B inflam inh,HT1080 IDH1KD tx
Cn1cccc1C(=O)OCc1ccc(C(C)(C)C)cc1,?,?,?,?,3,-14%
CCOc1cc(CN2CCN(S(=O)(=O)c3ccc(C)cc3)CC2)ccc1OC,/,?,16µM*,/,/,/
CSCc1cc(N2CCOCC2)nc(SCc2ccc(Cl)c(Cl)c2)n1,?,21µM*,-16%,8%,-7,?
COc1ccc(OCCC(=O)OCC(=O)Nc2ccc(S(=O)(=O)N3CCOCC3)cc2)cc1,-11%,0%,-17%,10%,-65*,-11%
Cc1cccc(NC(=O)C[n+]2ccc(N(C)C)cc2)c1,?,15µM*,?,-22%,0,?
CNC(=O)C1CC(=O)N(c2ccc(OCC(=O)Nc3ccccc3)cc2)C1 (centres undefined),7%,12%,-7%,/,27,-1%
CN(C)CCN(Cc1ccc(Cl)cc1)c1ccccn1,-13%,?,?,20%,-22,?
CCOC(=O)c1sc(C)c2c1NC(c1ccc(N(C)C)cc1)NC2=O (centres undefined),-3%,?,?,?,-17,-14%
O=S(=O)(Nc1cccc(C(F)(F)F)c1)c1ccc(NS(=O)(=O)c2ccc3c(c2)OCCO3)cc1,/,-27%,1%,/,/,/
CC(C)OCCCn1c(=O)c2ccccc2n2c(CCC(=O)NC3CCN(Cc4ccccc4)CC3)nnc12,10%,?,-25%,-16%,-51*,1%
COc1ccc(-n2nc3c(N4CCC(C(=O)NCCc5ccccc5C)CC4)nnc(C)c3c2C)cc1,-1%,?,16µM*,?,-83*,-11%
CCc1ccc([C@@H]2C[C@H]3[C@@H](CN2S(=O)(=O)c2ccc(C)cc2)C(=O)C[C@@H](c2ccc(Cl)cc2)N3S(=O)(=O)c2ccc(C)cc2)cc1,4%,-12%,-14%,/,-3,14%
COc1cc(C)c(S(=O)(=O)NOCc2ccccc2)c(C)c1C,-4%,-9%,?,?,0,-3%
CC(=O)N1CCN(c2ccc(S(=O)(=O)N3CCOCC3)cc2[N+](=O)[O-])CC1,9%,3%,-3%,?,8,1%
